Assay [1] can be described thus: ATG_GRE_CIS: Attagene CIS-FACTORIAL HepG2 Assay for human Glucocorticoid Response Elements (GRE) (AID 2282947; active = hit-call score of the fitted dose curve at least 0.9, where 1 is the maximum; inactive = score below 0.9). The conditions noted are these: HepG2 GRE cis-reporter, Attagene multiplex mRNA; actives raise or lower the signal. In a few lines: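 HepG2, transient cis-reporter transfection, 24 h. Reporter mRNA: RT-PCR then CE, fluorescence. Fit both directions vs DMSO.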

Assay [2] in a line: ATG_PBREM_CIS: Attagene CIS-FACTORIAL HepG2 Assay for human Phenobarbital-responsive Enhancer Module (PBREM) (AID 2282955; active = hit-call score of the fitted dose curve at least 0.9, where 1 is the maximum; inactive = score below 0.9). The conditions noted are these: HepG2 PBREM cis-reporter, Attagene multiplexed transcription; actives raise or lower the signal. A digest of the protocol: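 Multiplexed cis-reporter readout in human hepatoma HepG2 cells; PBREM-regulated transcript quantified after 24 h exposure by fluorescent RT-PCR fragment analysis. Signal changes up or down fitted relative to DMSO.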

A short description of assay [3]: ATG_RORE_CIS: Attagene CIS-FACTORIAL HepG2 Assay for human RAR-related Orphan Receptor Element (RORE) (AID 2282959; active = hit-call score of the fitted dose curve at least 0.9, where 1 is the maximum; inactive = score below 0.9). The conditions noted are these: HepG2 Attagene cis-factorial RORE reporter, mRNA; actives raise or lower the signal. A digest of the protocol: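 Transfect HepG2 with MRTUs; treat 24 h; extract RNA; RT with oligo(dT); PCR with reporter-specific primers; 6-FAM primer extension; HpaI digest 2 h at 37 C; capillary electrophoresis. Fit vs DMSO, bidirectional.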

Assay [4] has as its target Transcription factor Sp1 (Homo sapiens) (UniProt P08047). The assay is described as follows: ATG_Sp1_CIS: Attagene CIS-FACTORIAL HepG2 Assay for human Specificity Protein 1 (Sp1) (AID 2282961; active = hit-call score of the fitted dose curve at least 0.9, where 1 is the maximum; inactive = score below 0.9). The conditions noted are these: HepG2 Sp1 cis-reporter transcription, actives raise or lower the signal. A digest of the protocol:
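Chemicals are dosed onto HepG2 cells transfected with multiple cis-promoter reporter constructs, and after 24 h reporter RNA is reverse-transcribed, PCR-amplified and resolved by capillary electrophoresis for fluorescence quantitation; activity is scored up or down against DMSO.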

The target in assay [5] is Signal transducer and activator of transcription 3 (Homo sapiens) (UniProt P40763). The assay can be described thus: ATG_STAT3_CIS: Attagene CIS-FACTORIAL HepG2 Assay for human Signal Transducer and Activator of Transcription 3 (STAT3) (AID 2282963; active = hit-call score of the fitted dose curve at least 0.9, where 1 is the maximum; inactive = score below 0.9). The conditions noted are these: HepG2, Attagene cis-factorial STAT3 reporter transcription; actives raise or lower the signal. A digest of the protocol: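 Uses human liver HepG2 transiently carrying cis-regulated reporter transcription units. Following 24 h dosing, reporter mRNA induction was detected by RT-PCR and capillary electrophoresis, analysed bidirectionally versus DMSO.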

The target of assay [6] is Hepatocyte nuclear factor 4-alpha (Homo sapiens) (UniProt P41235). The assay is described as follows: ATG_HNF4a_TRANS: Attagene TRANS-FACTORIAL HepG2 Assay for human Hepatocyte Nuclear Factor 4 alpha (HNF4a) (AID 2282982). The settings on record: HepG2 HNF4a transactivation reporter, mRNA readout. A digest of the protocol: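 Using HepG2 liver cells transfected with GAL4-UAS reporter units, chemical-induced mRNA increases were assessed after 24 hours. Fluorescent RT-PCR fragments were separated by capillary electrophoresis and compared with DMSO negative controls.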

Assay [7] is described as follows: ATG_M_06_TRANS: Attagene TRANS-FACTORIAL HepG2 Assay for M06 Transcription Factor (Internal Marker) (AID 2282983).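 Also: reporter transcript level by RT-PCR then capillary electrophoresis fluorescence.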 The settings on record: HepG2 Attagene TRANS M06 internal marker reporter. In a few lines:
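Read-out: fluorescent reporter cDNA fragments resolved by capillary electrophoresis after RT-PCR and HpaI cut. Source cells were HepG2 carrying transfected multi-reporter GAL4 constructs, dosed 24 h. Increase over DMSO control analysed.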

Assay [8] addresses Transcriptional activator Myb (Homo sapiens) (UniProt P10242). The assay can be described thus: ATG_Myb_CIS: Attagene CIS-FACTORIAL HepG2 Assay for human Myeloblastosis (Myb) Proto-Oncogene Transcription Factor (AID 2282986; active = hit-call score of the fitted dose curve at least 0.9, where 1 is the maximum; inactive = score below 0.9). The conditions noted are these: HepG2 Attagene CIS-FACTORIAL Myb reporter transcription; actives raise or lower the signal. In a few lines:
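Using HepG2 liver cells bearing transiently transfected cis-promoter reporter constructs, the assay measures induction or loss of reporter mRNA after 24 hours of dosing. Detection used fluorescently labeled RT-PCR products separated by capillary electrophoresis.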

A short description of assay [9]: ATG_NFI_CIS: Attagene CIS-FACTORIAL HepG2 Assay for human Nuclear Factor I (NFI) (AID 2282989; active = hit-call score of the fitted dose curve at least 0.9, where 1 is the maximum; inactive = score below 0.9). The conditions noted are these: HepG2 cis-regulatory reporter, NFI response element transcription; actives raise or lower the signal. A digest of the protocol:
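HepG2, transient MRTU, 24 h exposure; RNA→cDNA→PCR→FAM label→HpaI→CE fluorescence. Bidirectional fit, DMSO = baseline.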

The target in assay [10] is Peroxisome proliferator-activated receptor gamma (Homo sapiens) (UniProt P37231). The assay is described as follows: ATG_PPARg_TRANS: Attagene TRANS-FACTORIAL HepG2 Assay for human Peroxisome Proliferator-activated Receptor-gamma (PPARg) (AID 2283007). In a few lines: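 Chimeric NR-Gal4 transactivation is measured in transiently transfected HepG2 cells by reporter mRNA induction at 24 h. Detection uses RT-PCR with fluorescent labelling and capillary electrophoresis; DMSO defines baseline.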

Assay [11] deals with human Retinoid X Receptor beta (RXRb), RXRB (gene 6257) (UniProt P28702). The assay can be described thus: ATG_RXRb_TRANS: Attagene TRANS-FACTORIAL HepG2 Assay for human Retinoid X Receptor beta (RXRb) (AID 2283013). In a few lines: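 Read-out: reporter mRNA induction via RT-PCR plus capillary electrophoresis fluorescence, analysed as signal increase relative to DMSO. Cells were human HepG2, transiently transfected with GAL4-UAS reporter constructs and chimeric receptor-Gal4 fusions, dosed for 24 h.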

Assay [12] has as its target Cellular tumor antigen p53 (Homo sapiens) (UniProt P04637). The assay is described as follows: TOX21_p53_BLA_p2_ratio: Tox21 HCT-116 p53 Agonism Beta-lactamase Assay, Ratio, Phase 2 (AID 2283592). In a few lines: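 Readout: blue/green (460/530 nm) FRET emission ratio after 2 h CCF4-AM loading at room temperature, excitation 405 nm. HCT116 p53 bla cells, 16 h compound exposure at 37C, 5% CO2; agonist direction fitted against DMSO baseline.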

Assay [13] in a line: TOX21_p53_BLA_p4_viability: Viability Assessment in the Tox21 HCT-116 p53 Agonism Beta-lactamase Assay, Phase 4 (AID 2283597).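 Also: hits lower the luminescence signal meaning cytotoxicity.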 In a few lines:
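ATP content by CellTiter-Glo luminescence, 30 min RT, read after the beta-lactamase ratio step. Cells: HCT116, 4000/well, compound added after 5 h, exposure 16 h at 37C. Signal loss = reduced viability.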

Assay [14] concerns the target Cellular tumor antigen p53 (Homo sapiens) (UniProt P04637). The assay is described as follows: TOX21_p53_BLA_p5_ratio: Tox21 HCT-116 p53 Agonism Beta-lactamase Assay, Ratio, Phase 5 (AID 2283599). In a few lines:
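HCT-116 cells carrying a p53-inducible beta-lactamase reporter were seeded at 4000 cells/well and dosed after 5 h with compound in DMSO (217-fold dilution). After 16 h at 37C, CCF4-AM substrate was added for 2 h, and the 460/530 nm emission ratio was scored as gain-of-signal versus DMSO.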

Assay [15] is described as follows: TOX21_p53_BLA_p5_viability: Viability Assessment in the Tox21 HCT-116 p53 Agonism Beta-lactamase Assay, Phase 5 (AID 2283600). In a few lines: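 ATP luminescence (CellTiter-Glo, 30 min, RT) served as the viability read-out, with loss of signal indicating cytotoxicity. Compounds in DMSO were pinned at a 217-fold dilution onto 4000 cells/well and incubated 16 h, 37C.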

The target in assay [16] is Cellular tumor antigen p53 (Homo sapiens) (UniProt P04637). The assay is described as follows: TOX21_p53_BLA_p4_ratio: Tox21 HCT-116 p53 Agonism Beta-lactamase Assay, Ratio, Phase 4 (AID 2283601). A digest of the protocol: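 HCT116 cells carrying an inducible beta-lactamase reporter were plated at 4000 cells/well, rested 5 h, then exposed to compounds in DMSO (217-fold dilution) for 16 h at 37C. CCF4-AM substrate was loaded 2 h at room temperature; 460/530 nm emission ratio scored gain-of-signal versus DMSO.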

A short description of assay [17]: ACEA_ER_AUC_viability: ACEA Biosciences xCELLigence Real-Time Cell Analysis on Estrogen Receptor Agonism for Viability (AID 2283782).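 Also: hit means loss of impedance signal meaning reduced cell growth or viability.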 In a few lines: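 Continuous-exposure impedance cell analysis uses T-47D cells in charcoal-stripped serum, eight 1:4 dilutions topping at 100 uM final, biological duplicate. Area under the growth curve at 80 h is fitted against DMSO baseline.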

A short description of assay [18]: ATG_M_32_TRANS: Attagene TRANS-FACTORIAL HepG2 Assay for M32 Transcription Factor (Internal Marker) (AID 2282984).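 Also: transcript level of a background control reporter unit measured by RT-PCR and capillary electrophoresis.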 The conditions noted are these: HepG2 Attagene TRANS M32 internal marker reporter. In a few lines: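 Fluorescence-detected mRNA induction, HepG2 liver cells, 24 h after dosing. Multiple GAL4-UAS reporter units introduced by transient transfection; background-control endpoint analysed for gain of signal against DMSO.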

Assay [19] in a line: TOX21_p53_BLA_p2_viability: Viability Assessment in the Tox21 HCT-116 p53 Agonism Beta-lactamase Assay, Phase 2 (AID 2283591).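 Also: actives lower the ATP signal meaning cytotoxicity.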 In a few lines: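 HCT-116 p53-bla cells (4000/well) rested 5 h at 37C, then received compounds in DMSO (217-fold dilution) for 16 h at 37C, 5% CO2. After the CCF4 read, CellTiter-Glo was added; ATP luminescence was read after 30 min at room temperature.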

In assay [20] the target is Cellular tumor antigen p53 (Homo sapiens) (UniProt P04637). The assay can be described thus: TOX21_p53_BLA_p3_ratio: Tox21 HCT-116 p53 Agonism Beta-lactamase Assay, Ratio, Phase 3 (AID 2283596). A digest of the protocol: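 Cells were seeded at 4000/well, rested 5 h at 37C, then dosed with DMSO compound solutions (217-fold dilution) for 16 h. CCF4-AM substrate was loaded for 2 h at room temperature, and the 460/530 nm emission ratio was fitted for gain of signal versus DMSO.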

Each structure is given as a SMILES string. Results filed as inconclusive are left out. Active and inactive are the calls of the source. The calls were made as follows, unless noted: active = hit-call score of the fitted dose curve at least 0.9, where 1 is the maximum; inconclusive = response in the unintended direction; inactive = score below 0.9.

Transcriptional activator Myb (Homo sapiens), sequence (P10242 whole entry, looked up): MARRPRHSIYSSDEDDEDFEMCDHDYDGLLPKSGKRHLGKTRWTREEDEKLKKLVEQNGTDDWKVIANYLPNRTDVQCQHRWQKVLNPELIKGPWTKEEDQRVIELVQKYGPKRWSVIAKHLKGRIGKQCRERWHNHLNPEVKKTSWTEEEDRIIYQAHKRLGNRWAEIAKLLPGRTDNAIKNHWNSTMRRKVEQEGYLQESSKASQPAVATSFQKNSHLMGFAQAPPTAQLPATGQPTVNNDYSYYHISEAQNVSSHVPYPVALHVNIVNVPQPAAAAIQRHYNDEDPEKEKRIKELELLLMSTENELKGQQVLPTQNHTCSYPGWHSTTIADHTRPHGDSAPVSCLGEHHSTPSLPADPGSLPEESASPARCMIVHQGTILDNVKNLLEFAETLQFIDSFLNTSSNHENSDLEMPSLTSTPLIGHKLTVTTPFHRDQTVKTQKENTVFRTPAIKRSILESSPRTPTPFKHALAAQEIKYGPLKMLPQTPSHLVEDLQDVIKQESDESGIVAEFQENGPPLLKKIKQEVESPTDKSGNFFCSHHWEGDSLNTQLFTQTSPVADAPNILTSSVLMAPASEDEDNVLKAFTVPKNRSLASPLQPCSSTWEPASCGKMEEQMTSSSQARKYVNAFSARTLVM
Signal transducer and activator of transcription 3 (Homo sapiens), sequence (P40763 whole entry, looked up): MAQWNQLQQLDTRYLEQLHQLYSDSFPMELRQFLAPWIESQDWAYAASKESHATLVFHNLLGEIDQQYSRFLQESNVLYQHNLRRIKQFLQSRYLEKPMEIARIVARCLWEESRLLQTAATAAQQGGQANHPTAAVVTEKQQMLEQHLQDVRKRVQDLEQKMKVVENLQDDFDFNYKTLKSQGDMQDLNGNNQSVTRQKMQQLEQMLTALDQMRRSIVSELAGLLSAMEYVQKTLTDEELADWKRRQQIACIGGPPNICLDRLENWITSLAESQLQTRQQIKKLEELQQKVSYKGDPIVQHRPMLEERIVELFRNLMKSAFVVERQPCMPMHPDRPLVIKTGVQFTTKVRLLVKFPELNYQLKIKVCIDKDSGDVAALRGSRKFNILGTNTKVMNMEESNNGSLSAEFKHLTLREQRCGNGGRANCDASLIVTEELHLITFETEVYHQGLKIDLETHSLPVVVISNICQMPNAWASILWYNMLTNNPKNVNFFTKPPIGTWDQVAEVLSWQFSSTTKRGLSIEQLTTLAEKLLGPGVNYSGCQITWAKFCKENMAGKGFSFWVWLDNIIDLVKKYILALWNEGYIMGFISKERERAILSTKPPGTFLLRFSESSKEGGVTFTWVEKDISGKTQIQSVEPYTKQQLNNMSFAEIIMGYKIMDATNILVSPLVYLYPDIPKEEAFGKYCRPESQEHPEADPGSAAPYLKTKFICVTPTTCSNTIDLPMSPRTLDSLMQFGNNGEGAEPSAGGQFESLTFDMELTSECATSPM
Transcription factor Sp1 (Homo sapiens), sequence (P08047 whole entry, looked up): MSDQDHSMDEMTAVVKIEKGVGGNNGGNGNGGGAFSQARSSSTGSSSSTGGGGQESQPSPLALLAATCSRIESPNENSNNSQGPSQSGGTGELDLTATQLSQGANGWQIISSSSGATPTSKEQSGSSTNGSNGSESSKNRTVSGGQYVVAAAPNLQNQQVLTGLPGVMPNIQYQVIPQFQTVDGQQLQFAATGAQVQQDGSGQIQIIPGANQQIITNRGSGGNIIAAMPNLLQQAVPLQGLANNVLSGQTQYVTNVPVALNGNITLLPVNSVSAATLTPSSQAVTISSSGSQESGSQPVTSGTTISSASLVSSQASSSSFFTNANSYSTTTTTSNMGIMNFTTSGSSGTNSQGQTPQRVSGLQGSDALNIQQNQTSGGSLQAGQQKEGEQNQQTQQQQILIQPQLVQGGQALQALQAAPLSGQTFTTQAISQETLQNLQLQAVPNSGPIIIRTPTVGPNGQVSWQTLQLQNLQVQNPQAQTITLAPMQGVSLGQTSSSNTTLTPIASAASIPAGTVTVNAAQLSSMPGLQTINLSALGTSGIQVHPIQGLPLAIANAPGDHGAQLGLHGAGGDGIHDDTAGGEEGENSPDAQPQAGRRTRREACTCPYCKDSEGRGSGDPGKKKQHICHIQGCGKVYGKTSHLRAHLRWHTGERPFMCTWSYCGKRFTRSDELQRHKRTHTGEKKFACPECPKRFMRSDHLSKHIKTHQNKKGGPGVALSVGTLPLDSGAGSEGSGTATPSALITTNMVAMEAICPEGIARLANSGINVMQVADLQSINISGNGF
Peroxisome proliferator-activated receptor gamma (Homo sapiens), sequence (P37231 whole entry, looked up, the tested form may be a part): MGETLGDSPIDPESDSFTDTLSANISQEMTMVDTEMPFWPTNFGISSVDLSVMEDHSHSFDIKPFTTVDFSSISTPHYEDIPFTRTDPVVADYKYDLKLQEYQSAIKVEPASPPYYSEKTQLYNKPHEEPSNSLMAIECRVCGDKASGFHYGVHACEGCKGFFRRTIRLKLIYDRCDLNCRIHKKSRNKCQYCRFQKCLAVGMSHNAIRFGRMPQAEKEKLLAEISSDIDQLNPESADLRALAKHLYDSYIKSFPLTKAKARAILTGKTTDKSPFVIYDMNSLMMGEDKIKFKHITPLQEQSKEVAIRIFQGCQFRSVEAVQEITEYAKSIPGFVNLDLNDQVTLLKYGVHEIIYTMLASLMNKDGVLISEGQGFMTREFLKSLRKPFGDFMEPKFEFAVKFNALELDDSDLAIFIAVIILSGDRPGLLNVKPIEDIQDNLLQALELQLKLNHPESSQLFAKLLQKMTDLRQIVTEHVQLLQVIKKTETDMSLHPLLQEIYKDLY
human Retinoid X Receptor beta (RXRb), RXRB (gene 6257), sequence (P28702 whole entry, looked up, the tested form may be a part): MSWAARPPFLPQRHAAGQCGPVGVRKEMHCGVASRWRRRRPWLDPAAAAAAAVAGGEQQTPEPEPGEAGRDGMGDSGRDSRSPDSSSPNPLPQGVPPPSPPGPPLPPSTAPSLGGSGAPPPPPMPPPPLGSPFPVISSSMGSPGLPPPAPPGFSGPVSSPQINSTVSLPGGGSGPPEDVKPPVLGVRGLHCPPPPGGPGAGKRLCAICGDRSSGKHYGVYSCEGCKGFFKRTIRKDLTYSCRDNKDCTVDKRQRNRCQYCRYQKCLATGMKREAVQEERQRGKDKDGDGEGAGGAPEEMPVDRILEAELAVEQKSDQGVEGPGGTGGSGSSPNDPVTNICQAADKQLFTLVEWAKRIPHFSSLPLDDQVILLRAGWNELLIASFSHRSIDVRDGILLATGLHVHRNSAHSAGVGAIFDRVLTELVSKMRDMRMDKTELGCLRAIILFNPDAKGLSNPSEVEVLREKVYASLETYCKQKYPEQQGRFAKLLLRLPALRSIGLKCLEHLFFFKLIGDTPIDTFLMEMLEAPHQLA
Cellular tumor antigen p53 (Homo sapiens), sequence (P04637 whole entry, looked up): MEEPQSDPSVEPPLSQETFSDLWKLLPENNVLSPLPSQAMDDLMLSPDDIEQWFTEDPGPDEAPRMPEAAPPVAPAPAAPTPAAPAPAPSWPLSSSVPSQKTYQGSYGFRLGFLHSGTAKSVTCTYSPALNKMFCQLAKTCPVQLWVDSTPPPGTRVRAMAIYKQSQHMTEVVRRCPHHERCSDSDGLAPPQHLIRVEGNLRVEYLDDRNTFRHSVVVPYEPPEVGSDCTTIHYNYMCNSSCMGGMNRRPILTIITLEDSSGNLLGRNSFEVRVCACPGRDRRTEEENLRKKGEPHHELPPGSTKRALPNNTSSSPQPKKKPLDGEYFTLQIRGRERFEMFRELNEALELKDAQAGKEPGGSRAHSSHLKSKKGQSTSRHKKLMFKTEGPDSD
Hepatocyte nuclear factor 4-alpha (Homo sapiens), sequence (P41235 whole entry, looked up, the tested form may be a part): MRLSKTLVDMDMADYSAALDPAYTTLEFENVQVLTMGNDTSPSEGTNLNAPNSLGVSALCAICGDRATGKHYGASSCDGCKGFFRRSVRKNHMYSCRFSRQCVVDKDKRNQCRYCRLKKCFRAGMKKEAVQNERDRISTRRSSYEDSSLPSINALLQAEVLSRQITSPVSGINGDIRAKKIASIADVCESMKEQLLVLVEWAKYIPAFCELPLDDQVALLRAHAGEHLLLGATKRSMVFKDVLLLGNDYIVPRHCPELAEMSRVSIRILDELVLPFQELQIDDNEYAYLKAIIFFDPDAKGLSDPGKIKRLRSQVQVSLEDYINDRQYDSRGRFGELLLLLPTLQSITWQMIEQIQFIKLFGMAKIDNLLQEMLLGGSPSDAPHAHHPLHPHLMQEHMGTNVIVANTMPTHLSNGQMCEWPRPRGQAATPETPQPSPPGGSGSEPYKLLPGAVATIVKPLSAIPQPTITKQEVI

Turning to `O=c1c2ccccc2c(=O)c2c1cc(Cl)c1[nH]c3c([nH]c12)c(Cl)cc1c(=O)c2ccccc2c(=O)c13`, the molecule was classed as inactive in assay [1], in [2], in assay [3], in assay [4], in [5] and in assay [6]. Besides, the call in assay [7], in assay [8], in assay [9], in assay [12], in assay [13] and in assay [14] was inactive. Further, the outcome in [15] and in assay [16] was inactive. Also, the AC50 (in general, the concentration giving half of the maximal activity seen) in assay [10] is 40.5 µM (active); in assay [11], 138 µM (active); in assay [17], 6.28 µM (active).

`Nc1ccc(-c2ccc(N)c(N)c2)cc1N`: the call in [3], in [5], in assay [6], in assay [7], in assay [18] and in assay [8] was inactive. For the same molecule, the molecule was called inactive in [9], in assay [10], in [11] and in [17].

Consider `Cc1ccc(C)c2ccccc12`, for which the result in assay [2], in assay [4], in [5], in assay [18], in assay [8] and in assay [9] was inactive. Further, the molecule was called inactive in [10] and in [17]. Moreover, the AC50 in [11] was 83.3 µM (active).

As to `O=[N+]([O-])c1cc(C(F)(F)F)c(Cl)c([N+](=O)[O-])c1Cl`, the molecule was classed as inactive in [1], in assay [5], in [7] and in assay [8]. For the same molecule, the AC50 in [4] is 6.68 µM (active); in [6], 11.1 µM (active); in assay [9], 6.17 µM (active); in assay [10] it was 8.34 µM (active); in [19], 35.2 µM (active); in assay [12], 13.3 µM (active). Besides, the AC50 was 22.2 µM (active) in assay [20], 35.9 µM (active) in assay [13], 21 µM (active) in [14] and 46.1 µM (active) in [15].

Take `COc1cc(OC)nc(Oc2cccc(Oc3nc(OC)cc(OC)n3)c2C(=O)O)n1`: the result in assay [2], in assay [3], in assay [4], in assay [18], in assay [9] and in assay [10] was inactive. For the same molecule, the outcome in assay [11], in assay [19], in [12], in assay [20], in [14] and in assay [15] was inactive. In [17], the molecule was called inactive.

Source of the values: PubChem BioAssay (EPA / NIEHS).
